Compound in this assay: CN[C@@H]1C[C@H]2O[C@@](C)([C@@H]1OC)n1c3ccccc3c3c4c(c5c6ccccc6n2c5c31)C(=O)NC4 [staurosporine]
The assay can be described thus: log2 fold change of tryptic peptide abundance, ligand vs vehicle (limited proteolysis) (log2 ratio); higher = more trypsin-susceptible (destabilized). The following applies: ligand concentration: 20 uM; sample: mouse liver crude lysate; replicate design: treated separately.
Chain of UniProt Q8CIE6 (Q8CIE6 whole entry): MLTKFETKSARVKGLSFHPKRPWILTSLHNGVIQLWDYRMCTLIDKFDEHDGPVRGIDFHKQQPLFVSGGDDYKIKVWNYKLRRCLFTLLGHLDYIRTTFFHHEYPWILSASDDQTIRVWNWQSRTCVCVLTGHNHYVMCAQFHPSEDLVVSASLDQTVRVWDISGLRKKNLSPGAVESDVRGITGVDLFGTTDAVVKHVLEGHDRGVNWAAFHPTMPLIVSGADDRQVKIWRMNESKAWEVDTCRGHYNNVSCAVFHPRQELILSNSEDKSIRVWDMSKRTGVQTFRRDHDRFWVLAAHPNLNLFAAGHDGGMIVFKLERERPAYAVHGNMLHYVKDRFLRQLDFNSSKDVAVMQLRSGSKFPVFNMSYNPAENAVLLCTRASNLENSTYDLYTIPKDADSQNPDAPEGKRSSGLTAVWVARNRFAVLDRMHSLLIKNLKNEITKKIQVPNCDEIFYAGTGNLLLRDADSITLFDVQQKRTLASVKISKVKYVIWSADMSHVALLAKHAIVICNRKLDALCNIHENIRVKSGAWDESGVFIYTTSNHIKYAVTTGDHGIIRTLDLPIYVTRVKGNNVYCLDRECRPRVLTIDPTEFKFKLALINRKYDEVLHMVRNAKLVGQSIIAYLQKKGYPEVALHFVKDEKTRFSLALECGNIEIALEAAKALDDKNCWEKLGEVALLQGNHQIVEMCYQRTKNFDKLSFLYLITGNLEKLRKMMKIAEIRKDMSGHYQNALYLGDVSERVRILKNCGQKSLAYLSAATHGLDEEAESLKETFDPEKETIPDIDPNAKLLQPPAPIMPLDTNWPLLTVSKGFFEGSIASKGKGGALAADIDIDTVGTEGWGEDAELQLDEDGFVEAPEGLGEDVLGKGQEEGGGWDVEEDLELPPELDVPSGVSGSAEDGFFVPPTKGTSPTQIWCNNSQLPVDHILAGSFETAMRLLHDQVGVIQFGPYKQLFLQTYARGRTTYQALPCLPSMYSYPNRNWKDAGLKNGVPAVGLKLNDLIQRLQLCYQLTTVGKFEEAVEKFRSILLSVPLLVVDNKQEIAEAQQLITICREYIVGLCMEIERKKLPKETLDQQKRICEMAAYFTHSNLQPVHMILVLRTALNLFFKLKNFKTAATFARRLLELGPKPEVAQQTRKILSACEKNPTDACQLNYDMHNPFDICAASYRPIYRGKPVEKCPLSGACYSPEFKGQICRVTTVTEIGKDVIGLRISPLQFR
Chain of UniProt Q8VDU5 (Q8VDU5 whole entry): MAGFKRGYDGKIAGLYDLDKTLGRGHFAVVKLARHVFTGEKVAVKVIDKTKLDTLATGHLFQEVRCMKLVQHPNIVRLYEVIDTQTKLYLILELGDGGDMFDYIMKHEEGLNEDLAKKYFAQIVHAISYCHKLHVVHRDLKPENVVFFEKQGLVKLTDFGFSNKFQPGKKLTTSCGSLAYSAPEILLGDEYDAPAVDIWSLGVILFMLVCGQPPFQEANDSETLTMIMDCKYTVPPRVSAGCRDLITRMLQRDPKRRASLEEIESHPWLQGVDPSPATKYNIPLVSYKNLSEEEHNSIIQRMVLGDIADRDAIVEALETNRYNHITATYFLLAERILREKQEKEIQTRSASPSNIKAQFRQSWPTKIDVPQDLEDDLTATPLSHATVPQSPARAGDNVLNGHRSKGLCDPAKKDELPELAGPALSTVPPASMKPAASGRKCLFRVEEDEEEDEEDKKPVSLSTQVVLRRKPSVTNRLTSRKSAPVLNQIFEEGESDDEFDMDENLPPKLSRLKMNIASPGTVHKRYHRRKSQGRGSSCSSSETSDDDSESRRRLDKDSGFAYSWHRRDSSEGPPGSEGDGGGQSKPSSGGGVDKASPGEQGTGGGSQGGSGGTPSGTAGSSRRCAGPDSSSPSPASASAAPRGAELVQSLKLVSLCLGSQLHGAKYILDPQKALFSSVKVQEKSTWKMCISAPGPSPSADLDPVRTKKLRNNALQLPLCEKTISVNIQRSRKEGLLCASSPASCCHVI
Chain of UniProt O89112 (O89112 whole entry): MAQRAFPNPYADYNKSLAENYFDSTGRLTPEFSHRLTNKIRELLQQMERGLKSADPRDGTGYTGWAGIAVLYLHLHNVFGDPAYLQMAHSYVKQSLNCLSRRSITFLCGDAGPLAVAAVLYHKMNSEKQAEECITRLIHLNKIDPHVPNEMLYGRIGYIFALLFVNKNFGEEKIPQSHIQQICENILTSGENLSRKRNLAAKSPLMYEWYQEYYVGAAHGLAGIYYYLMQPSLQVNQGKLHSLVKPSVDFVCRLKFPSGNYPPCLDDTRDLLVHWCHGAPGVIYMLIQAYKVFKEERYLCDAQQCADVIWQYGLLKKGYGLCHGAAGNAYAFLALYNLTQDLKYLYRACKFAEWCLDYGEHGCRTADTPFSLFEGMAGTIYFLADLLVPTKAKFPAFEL
Chain of UniProt Q8JZY4 (Q8JZY4 whole entry): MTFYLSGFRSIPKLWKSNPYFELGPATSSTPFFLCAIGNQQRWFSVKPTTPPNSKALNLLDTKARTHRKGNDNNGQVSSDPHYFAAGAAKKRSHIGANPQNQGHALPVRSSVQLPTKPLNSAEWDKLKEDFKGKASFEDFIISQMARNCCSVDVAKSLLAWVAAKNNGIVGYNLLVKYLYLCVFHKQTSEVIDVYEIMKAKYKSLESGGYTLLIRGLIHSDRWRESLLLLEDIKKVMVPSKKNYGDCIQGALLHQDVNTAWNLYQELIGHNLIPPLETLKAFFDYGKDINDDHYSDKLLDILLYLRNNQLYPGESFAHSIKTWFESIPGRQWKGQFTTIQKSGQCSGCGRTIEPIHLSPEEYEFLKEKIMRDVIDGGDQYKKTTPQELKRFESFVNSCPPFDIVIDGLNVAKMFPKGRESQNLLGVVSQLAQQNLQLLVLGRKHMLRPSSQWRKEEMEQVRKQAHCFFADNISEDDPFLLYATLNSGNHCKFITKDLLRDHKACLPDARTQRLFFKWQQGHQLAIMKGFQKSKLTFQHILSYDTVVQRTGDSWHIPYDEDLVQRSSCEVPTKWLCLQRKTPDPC
Chain of UniProt Q8VCH6 (Q8VCH6 whole entry): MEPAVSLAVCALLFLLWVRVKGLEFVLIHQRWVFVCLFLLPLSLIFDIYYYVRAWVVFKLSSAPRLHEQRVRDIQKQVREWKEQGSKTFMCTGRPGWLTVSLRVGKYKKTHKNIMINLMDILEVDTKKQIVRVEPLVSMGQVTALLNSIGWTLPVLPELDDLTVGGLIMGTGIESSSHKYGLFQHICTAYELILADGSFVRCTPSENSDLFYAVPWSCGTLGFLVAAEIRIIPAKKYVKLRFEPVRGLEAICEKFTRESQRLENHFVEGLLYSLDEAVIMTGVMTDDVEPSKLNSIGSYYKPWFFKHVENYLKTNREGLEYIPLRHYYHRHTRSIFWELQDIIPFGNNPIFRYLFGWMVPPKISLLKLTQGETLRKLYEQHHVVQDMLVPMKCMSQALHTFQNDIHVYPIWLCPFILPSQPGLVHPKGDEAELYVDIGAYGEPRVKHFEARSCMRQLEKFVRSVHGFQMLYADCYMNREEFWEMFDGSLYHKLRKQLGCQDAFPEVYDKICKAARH
Chain of UniProt Q9Z1M4 (Q9Z1M4 whole entry): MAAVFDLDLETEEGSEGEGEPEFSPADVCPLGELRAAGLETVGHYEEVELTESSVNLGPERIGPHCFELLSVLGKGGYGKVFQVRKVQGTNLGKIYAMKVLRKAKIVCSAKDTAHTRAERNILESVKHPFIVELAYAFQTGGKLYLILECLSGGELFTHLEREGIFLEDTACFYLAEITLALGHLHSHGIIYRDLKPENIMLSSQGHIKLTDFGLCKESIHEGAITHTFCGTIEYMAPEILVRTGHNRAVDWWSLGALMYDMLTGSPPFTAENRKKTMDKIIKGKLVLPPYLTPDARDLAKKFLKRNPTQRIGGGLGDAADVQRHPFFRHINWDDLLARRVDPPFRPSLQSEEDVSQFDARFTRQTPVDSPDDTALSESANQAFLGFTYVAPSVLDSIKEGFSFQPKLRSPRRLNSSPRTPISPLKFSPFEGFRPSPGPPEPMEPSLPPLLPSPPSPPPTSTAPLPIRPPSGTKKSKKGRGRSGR
Chain of UniProt P08226 (P08226 whole entry): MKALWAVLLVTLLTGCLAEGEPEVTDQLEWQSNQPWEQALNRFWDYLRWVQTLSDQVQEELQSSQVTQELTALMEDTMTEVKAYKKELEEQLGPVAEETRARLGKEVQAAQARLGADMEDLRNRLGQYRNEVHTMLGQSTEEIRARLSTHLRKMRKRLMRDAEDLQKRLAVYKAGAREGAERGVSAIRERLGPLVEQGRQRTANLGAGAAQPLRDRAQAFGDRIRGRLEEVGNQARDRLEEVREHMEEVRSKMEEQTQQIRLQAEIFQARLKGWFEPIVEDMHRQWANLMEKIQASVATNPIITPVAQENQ
Chain of UniProt Q9D0I9 (Q9D0I9 whole entry): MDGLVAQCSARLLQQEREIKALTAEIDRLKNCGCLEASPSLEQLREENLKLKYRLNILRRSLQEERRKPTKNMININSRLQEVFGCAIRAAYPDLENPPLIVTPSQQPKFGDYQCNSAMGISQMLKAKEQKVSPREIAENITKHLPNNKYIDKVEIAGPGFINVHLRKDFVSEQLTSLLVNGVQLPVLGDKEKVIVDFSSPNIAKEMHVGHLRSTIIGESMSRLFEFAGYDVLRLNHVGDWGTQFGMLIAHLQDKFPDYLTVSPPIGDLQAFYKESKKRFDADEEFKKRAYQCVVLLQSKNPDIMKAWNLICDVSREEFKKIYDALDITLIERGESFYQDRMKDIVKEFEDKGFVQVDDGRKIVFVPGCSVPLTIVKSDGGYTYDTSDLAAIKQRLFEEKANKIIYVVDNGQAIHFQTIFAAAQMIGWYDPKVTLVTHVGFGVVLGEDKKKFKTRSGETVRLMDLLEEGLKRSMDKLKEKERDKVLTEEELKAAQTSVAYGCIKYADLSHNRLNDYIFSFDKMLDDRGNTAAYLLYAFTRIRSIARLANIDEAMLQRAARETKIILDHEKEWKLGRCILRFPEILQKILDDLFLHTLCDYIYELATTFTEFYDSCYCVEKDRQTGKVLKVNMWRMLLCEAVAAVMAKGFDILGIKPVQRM
For the target “UniProt P09813 (peptide sequence: THEQLTPLVR, peptide start residue: 68)”, the log2 fold change worked out at 0.46.
Next, “UniProt P47754 (peptide sequence: TSVETALR, peptide start residue: 122)”: -0.836; “UniProt P24456 (peptide sequence: RVQQEIDAVIGQVR, peptide start residue: 333)”: -0.553; “UniProt Q99PV0 (peptide sequence: VESHFDLELR, peptide start residue: 677)”: 0.478.
With “UniProt P55264 (peptide sequence: ELFDELVK, peptide start residue: 63)”, the log2 fold change was -2.24.
Then “UniProt Q9D0I9 (peptide sequence: GFDILGIKPVQR, peptide start residue: 648)”, with 0.372; and “UniProt Q99LC5 (peptide sequence: TIYAGNALCTVK, peptide start residue: 147)”, with 0.35; and “UniProt Q8BW96 (peptide sequence: IMISDFGLSK, peptide start residue: 161)”, with -1.32.
Take “UniProt Q8R123 (peptide sequence: LSMVPSSAR, peptide start residue: 125)”: the log2 fold change was -0.276.
As to “UniProt Q9WTU6 (peptide sequence: MLVIDPDKR, peptide start residue: 301)”, the log2 fold change is -1.15.
Then “UniProt Q7TMY8 (peptide sequence: HLGYTLCK, peptide start residue: 3630)”, with 0.491; and “UniProt P30681 (peptide sequence: MSSYAFFVQTCREEHK, peptide start residue: 13)”, with -0.185.
Then “UniProt O89112 (peptide sequence: AFPNPYADYNK, peptide start residue: 5)”, with 0.594; and “UniProt P10649 (peptide sequence: YIATPIFSK, peptide start residue: 203)”, with 0.584.
Next, “UniProt Q8VDU5 (peptide sequence: IAGLYDLDKTLGR, peptide start residue: 12)”: -1.42.
Regarding “UniProt Q8CIE6 (peptide sequence: VTTVTEIGKDVIGLR, peptide start residue: 1203)”, the log2 fold change is -0.699.
Then “UniProt Q8BTH8 (peptide sequence: GSLPWQGLK, peptide start residue: 245)”, with -0.593; and “UniProt Q9Z1M4 (peptide sequence: IGPHCFELLSVLGK, peptide start residue: 62)”, with -0.47; and “UniProt Q6PDI5 (peptide sequence: NLTSNMWR, peptide start residue: 1165)”, with 0.284.
Then “UniProt Q60855 (peptide sequence: DLKPENILVDRDFHIK, peptide start residue: 138)”, with 1.33.
Regarding “UniProt P08226 (peptide sequence: LQAEIFQAR, peptide start residue: 262)”, the log2 fold change amounted to 0.428.
As for “UniProt Q8JZY4 (peptide sequence: YLYLCVFHK, peptide start residue: 178)”, the log2 fold change was 0.47.
Next, “UniProt Q8CAS9 (peptide sequence: NILDYVTK, peptide start residue: 221)”: 0.389; “UniProt P22907 (peptide sequence: ELENALEKNEVDLVVHSLK, peptide start residue: 80)”: -0.802.
Then “UniProt P24604 (peptide sequence: ELGSGLFGVVR, peptide start residue: 374)”, with -0.989; and “UniProt P18654 (peptide sequence: GAMAATYSALNR, peptide start residue: 701)”, with 0.612; and “UniProt O89079 (peptide sequence: KYGVVLDEIKPSSAPELQAVR, peptide start residue: 65)”, with -0.856.
In the case of “UniProt Q9EP53 (peptide sequence: SHLLQQNQR, peptide start residue: 890)”, the log2 fold change was -0.636.
On to “UniProt Q61136 (peptide sequence: LNDADPDDKFHCLR, peptide start residue: 739)”, for which the log2 fold change was -1.19.
Next, “UniProt Q8VCH6 (peptide sequence: LTQGETLR, peptide start residue: 368)”: 0.499.
Then “UniProt Q61036 (peptide sequence: ELLQHPFLK, peptide start residue: 493)”, with -2.37.

(Values after the supplement of paper PMC12819154, “High-throughput peptide-centric local stability assay extends protein–ligand identification to membrane proteins, tissues and bacteria” (Nature Structural & Molecular Biology, 2025).)
